For assay [1], the target named is T1, Tyrosine-protein kinase Mer (Homo sapiens) (UniProt Q12866).
T1 sequence (whole entry): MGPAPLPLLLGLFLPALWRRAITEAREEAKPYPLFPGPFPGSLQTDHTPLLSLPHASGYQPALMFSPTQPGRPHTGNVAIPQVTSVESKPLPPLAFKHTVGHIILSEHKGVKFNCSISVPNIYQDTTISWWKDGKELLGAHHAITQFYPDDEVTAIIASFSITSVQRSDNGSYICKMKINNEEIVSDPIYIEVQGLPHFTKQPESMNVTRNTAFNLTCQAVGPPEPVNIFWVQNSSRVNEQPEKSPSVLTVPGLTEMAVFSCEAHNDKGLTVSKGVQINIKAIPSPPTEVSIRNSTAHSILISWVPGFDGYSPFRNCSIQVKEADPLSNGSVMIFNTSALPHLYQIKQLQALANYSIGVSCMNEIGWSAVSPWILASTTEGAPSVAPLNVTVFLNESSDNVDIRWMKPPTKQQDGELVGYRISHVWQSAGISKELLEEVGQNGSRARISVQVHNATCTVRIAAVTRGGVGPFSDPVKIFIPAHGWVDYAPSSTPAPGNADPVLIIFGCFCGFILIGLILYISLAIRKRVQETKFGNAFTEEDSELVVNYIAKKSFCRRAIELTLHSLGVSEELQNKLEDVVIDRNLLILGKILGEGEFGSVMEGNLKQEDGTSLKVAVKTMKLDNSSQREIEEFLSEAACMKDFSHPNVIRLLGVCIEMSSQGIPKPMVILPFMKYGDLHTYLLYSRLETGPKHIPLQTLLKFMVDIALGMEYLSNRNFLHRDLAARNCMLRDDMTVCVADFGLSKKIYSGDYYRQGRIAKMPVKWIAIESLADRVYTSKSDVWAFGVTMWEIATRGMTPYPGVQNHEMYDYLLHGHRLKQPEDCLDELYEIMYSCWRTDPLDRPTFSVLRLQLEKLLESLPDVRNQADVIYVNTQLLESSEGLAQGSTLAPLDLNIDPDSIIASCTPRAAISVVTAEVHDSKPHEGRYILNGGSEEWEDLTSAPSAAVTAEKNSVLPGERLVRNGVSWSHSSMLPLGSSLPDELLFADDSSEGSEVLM
Conditions: at 1 µM.

Assay [2] addresses T1, Tyrosine-protein kinase Mer (Homo sapiens). As to conditions: at 10 µM.
The target of assay [3] is Hepatocyte growth factor receptor (Homo sapiens) (UniProt P08581). As to conditions: at 1 µM.
Chain of Hepatocyte growth factor receptor (Homo sapiens) (P08581 whole entry): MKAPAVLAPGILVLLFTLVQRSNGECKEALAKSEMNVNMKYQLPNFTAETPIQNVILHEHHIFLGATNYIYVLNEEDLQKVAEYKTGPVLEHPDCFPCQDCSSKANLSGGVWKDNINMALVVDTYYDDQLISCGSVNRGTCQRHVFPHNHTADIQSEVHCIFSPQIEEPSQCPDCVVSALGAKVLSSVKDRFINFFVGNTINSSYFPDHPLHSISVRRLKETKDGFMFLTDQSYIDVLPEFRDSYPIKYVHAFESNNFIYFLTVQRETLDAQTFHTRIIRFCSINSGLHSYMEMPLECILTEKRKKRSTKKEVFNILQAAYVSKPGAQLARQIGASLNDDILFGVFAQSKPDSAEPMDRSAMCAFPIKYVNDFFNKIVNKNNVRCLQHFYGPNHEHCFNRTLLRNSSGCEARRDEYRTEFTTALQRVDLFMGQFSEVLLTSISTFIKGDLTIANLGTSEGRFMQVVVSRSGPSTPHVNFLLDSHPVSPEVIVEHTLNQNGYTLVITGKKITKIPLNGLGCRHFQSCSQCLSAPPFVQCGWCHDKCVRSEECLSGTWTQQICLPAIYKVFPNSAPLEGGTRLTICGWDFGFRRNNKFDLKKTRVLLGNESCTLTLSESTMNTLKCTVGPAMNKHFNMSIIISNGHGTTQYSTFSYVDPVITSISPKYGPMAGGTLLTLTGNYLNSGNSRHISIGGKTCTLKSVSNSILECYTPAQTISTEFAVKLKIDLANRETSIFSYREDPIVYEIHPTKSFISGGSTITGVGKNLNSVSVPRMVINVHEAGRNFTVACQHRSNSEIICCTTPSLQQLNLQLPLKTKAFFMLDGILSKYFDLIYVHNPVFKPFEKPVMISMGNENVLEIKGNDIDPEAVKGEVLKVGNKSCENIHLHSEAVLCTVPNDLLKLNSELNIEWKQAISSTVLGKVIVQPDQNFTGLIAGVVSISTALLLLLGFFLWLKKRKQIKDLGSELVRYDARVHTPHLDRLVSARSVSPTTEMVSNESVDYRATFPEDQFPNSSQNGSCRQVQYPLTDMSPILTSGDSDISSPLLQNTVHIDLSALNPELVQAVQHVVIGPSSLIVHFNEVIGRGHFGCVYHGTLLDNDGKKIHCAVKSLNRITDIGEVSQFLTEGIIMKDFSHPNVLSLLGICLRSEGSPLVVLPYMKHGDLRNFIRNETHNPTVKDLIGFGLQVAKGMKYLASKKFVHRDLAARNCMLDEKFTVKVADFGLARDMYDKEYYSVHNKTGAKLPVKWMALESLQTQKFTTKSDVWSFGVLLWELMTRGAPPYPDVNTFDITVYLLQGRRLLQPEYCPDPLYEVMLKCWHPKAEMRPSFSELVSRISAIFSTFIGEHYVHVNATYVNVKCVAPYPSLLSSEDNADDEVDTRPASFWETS
Assay [4] shares this target. As to conditions: at 10 µM.
Assay [5] addresses MAP kinase-interacting serine/threonine-protein kinase 2 (Homo sapiens) (UniProt Q9HBH9). As to conditions: at 1 µM.
For assay [6] the target is unchanged. As to conditions: at 10 µM.
For assay [7], the target named is T2, Muscle, skeletal receptor tyrosine-protein kinase (Homo sapiens) (UniProt O15146).
T2 sequence (whole entry): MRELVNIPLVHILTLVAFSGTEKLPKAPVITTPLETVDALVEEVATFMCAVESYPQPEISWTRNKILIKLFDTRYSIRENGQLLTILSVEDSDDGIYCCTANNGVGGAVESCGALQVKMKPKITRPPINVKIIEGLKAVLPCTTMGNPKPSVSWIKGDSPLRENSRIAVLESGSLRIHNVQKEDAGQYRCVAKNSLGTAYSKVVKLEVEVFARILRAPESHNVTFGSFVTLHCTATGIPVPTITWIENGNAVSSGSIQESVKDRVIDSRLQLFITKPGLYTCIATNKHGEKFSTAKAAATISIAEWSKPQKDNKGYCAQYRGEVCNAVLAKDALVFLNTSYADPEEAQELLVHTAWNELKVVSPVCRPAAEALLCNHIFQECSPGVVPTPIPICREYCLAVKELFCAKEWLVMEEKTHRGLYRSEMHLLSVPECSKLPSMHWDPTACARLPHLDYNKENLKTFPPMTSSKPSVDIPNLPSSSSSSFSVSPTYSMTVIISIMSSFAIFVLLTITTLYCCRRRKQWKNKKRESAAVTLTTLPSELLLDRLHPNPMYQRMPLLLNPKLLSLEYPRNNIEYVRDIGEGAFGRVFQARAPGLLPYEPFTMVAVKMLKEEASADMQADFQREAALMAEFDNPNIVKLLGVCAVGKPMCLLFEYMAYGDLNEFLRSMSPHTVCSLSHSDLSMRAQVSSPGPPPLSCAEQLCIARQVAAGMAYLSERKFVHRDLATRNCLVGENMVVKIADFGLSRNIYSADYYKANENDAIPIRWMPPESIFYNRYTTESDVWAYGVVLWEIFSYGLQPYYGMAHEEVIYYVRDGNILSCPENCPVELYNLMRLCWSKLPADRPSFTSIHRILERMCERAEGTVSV
As to conditions: at 1 µM.

The target in assay [8] is T2, Muscle, skeletal receptor tyrosine-protein kinase (Homo sapiens). Conditions: at 10 µM.
The target in assay [9] is T3, Serine/threonine-protein kinase Nek11 (Homo sapiens) (UniProt Q8NG66).
T3 sequence (whole entry): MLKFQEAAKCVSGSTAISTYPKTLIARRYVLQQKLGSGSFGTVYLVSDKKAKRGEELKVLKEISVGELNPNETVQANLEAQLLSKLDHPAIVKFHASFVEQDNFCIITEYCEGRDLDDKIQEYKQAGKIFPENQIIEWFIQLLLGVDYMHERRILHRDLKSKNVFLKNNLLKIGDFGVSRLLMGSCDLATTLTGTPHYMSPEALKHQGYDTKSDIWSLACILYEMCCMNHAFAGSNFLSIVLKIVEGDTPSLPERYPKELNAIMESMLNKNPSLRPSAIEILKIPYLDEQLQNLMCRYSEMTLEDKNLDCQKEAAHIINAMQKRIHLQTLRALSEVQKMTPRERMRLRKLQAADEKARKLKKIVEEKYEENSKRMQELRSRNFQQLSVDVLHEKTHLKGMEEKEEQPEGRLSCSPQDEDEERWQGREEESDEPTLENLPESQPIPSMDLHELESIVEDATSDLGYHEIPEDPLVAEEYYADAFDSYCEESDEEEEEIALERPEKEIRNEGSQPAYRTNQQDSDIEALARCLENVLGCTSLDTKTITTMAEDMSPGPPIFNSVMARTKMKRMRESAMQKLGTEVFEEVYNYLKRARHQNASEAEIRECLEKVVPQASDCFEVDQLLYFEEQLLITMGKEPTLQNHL
As to conditions: at 1 µM.

For assay [10], the target named is T3, Serine/threonine-protein kinase Nek11 (Homo sapiens). As to conditions: at 10 µM.

Molecules are shown by their SMILES.

Chain of MAP kinase-interacting serine/threonine-protein kinase 2 (Homo sapiens) (Q9HBH9 whole entry, looked up): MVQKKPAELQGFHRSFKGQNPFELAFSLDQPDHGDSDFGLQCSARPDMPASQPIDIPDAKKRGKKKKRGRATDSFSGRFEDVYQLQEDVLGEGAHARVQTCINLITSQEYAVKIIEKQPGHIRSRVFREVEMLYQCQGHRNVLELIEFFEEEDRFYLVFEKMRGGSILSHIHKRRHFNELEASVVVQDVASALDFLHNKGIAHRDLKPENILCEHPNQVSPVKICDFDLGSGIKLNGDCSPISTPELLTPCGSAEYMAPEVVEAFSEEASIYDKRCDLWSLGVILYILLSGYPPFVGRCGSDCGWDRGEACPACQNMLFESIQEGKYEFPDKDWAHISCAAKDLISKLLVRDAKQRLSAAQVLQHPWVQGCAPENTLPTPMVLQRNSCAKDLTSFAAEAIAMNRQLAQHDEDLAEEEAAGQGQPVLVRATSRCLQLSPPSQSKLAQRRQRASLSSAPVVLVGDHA

The residual activity is the signal under treatment as a percentage of the control signal. For the compound `C[S+]([O-])c1ccc(-c2nc(-c3ccc(F)cc3)c(-c3ccncc3)[nH]2)cc1` (centres undefined), the residual activity came out at 117% in [1]; 105% in assay [2]; 123% in assay [3]; 68% in assay [4]; 103% in assay [5]; 87% in [6]. Also, the residual activity in assay [7] was found to be 143%; in [8], 95%; in assay [9], 90%.

For `CC(C)[C@H](CO)Nc1nc(Nc2cccc(Cl)c2)c2ncn(C(C)C)c2n1`, the residual activity in [1] came out at 26%; in assay [2] it was 0%; in [3], 83%; in [4], 73%; in [6], 98%; in assay [7], 48%. Moreover, the residual activity is 5% in [8], 59% in assay [9] and 38% in assay [10].

Regarding `O=C1NC(=O)c2c1c1c3ccccc3n3c1c1c2c2ccccc2n1C1CCC3O1`, the residual activity was 34% in assay [1]; 11% in assay [2]; 97% in [5]; 95% in assay [6]; 91% in assay [9]; 87% in assay [10].

For `O=C1Nc2ccc3ncsc3c2/C1=C/c1c[nH]cn1`, the residual activity in [1] worked out at 6%; in assay [2], 2%; in assay [3], 18%; in assay [4], 4%; in assay [5], 9%; in assay [6], 4%. The residual activity was determined as 53% in assay [7], 11% in [8], 50% in [9] and 13% in [10].

In the case of `COc1cc2ncnc(Nc3ccc(OCc4ccccc4)cc3)c2cc1OC`, the residual activity turned out to be 64% in assay [1]; 49% in assay [2]; 87% in [3]; 87% in assay [4]; 90% in assay [5]; 68% in assay [6]. Further, the residual activity in assay [7] came out at 118%; in [8], 77%; in assay [9], 99%; in [10], 101%.

Turning to `CCc1nc(-c2ccc(OC)cc2)[nH]c1-c1ccncc1`, the residual activity in assay [5] is 105%; in [6] it was 59%; in [7], 117%; in [8], 76%; in [9] it was 62%; in assay [10] it was 72%.

As to `N/C(=N\[N+](=O)[O-])N/N=C\c1ccc(-c2cccc([N+](=O)[O-])c2)o1`, the residual activity in [7] is 93%; in assay [8], 91%; in assay [9], 73%; in assay [10] it was 72%.

For the compound `O=[N+]([O-])/C=C/c1ccc2c(c1)OCO2`, the residual activity in [1] is 106%; in assay [2], 108%; in [3] it was 111%; in assay [4] it was 96%; in assay [5], 116%; in assay [6], 105%. The residual activity stood at 127% in assay [7], 114% in [8], 90% in assay [9] and 106% in assay [10].

Consider `COc1ccc2c(c[n+](C)c3c4cc5c(cc4ccc23)OCO5)c1OC`, for which the residual activity in assay [3] was determined as 94%; in assay [4], 85%; in assay [6], 82%; in assay [8], 95%.

Take `O=C1c2ccccc2-c2nc3nnnn3nc21`: the residual activity in [1] was determined as 124%; in assay [2] it was 103%; in assay [3], 127%; in [4], 133%; in assay [5], 100%; in assay [6], 75%. Moreover, the residual activity came out at 131% in assay [7] and 105% in assay [8].

On to `COc1cc(OC)c(/C=C2\C(=O)Nc3ccccc32)c(OC)c1`, for which the residual activity amounted to 95% in assay [1]; 93% in [2]; 103% in assay [3]; 94% in [4]; 99% in assay [5]; 96% in [6]. Moreover, the residual activity stood at 88% in assay [7], 78% in assay [8], 43% in [9] and 61% in assay [10].

Regarding `CCn1cnc2c(Nc3cccc(Cl)c3)nc(N[C@@H]3CCCC[C@@H]3N)nc21`, the residual activity in assay [1] is 8%; in assay [2], -1%; in assay [4], 72%; in assay [5], 97%; in [6], 70%; in [7], 61%. The residual activity in assay [8] came to 13%; in assay [9] it was 68%; in [10] it was 55%.

Turning to `O=c1[nH]c2ccccc2n1C1CCN(Cc2ccc(-c3nc4cc5[nH]cnc5cc4nc3-c3ccccc3)cc2)CC1`, the residual activity in [1] was found to be 112%; in assay [2] it was 51%; in assay [3] it was 93%; in assay [4], 88%; in assay [5], 97%; in [6] it was 67%. Also, the residual activity in [7] worked out at 105%; in [8], 84%; in [9], 75%; in assay [10], 88%.

Consider `c1cc(-c2cnn3cc(-c4ccc(OCCN5CCCCC5)cc4)cnc23)ccn1`, for which the residual activity in assay [1] worked out at 33%; in [2], 3%; in [5], 56%; in assay [6], 24%; in assay [7], 18%; in assay [8], 1%.

On to `COC(=O)[C@@]1(O)C[C@H]2O[C@]1(C)n1c3ccccc3c3c4c(c5c6ccccc6n2c5c31)C(=O)NC4`, for which the residual activity is 2% in [1]; 0% in [2]; 6% in [3]; 13% in assay [4]; 0% in assay [5]; 0% in [6]. Further, the residual activity was 18% in [7], 2% in assay [8], 34% in assay [9] and 9% in [10].

On to `CC(C)(C)c1cc(C=C(C#N)C#N)cc(Br)c1O`, for which the residual activity worked out at 116% in assay [1], 121% in assay [7], 72% in assay [8] and 109% in assay [10].

In the case of `COc1ccc2c(c1)/C(=C/c1cnc[nH]1)C(=O)N2`, the residual activity in assay [4] came to 42%; in assay [6], 40%; in assay [7] it was 80%; in assay [8], 27%.

These data come from ChEMBL document CHEMBL2218924, “A broad activity screen in support of a chemogenomic map for kinase signalling research and drug discovery” (Biochem J, 2013).
